Shown are actives, neighbours in structure and some others; about 19% of the full set was active somewhere.
Pf growth 96h: P. falciparum growth inhibition at 96 hours | AID 504834 | P. falciparum luciferase reporter growth, 96 h | Potency, µM (top dose mostly 28.7 µM), for the others: at the top dose activity change, negative = inhibition, actives largely listed as inhibitors | 320,000 tested, 6.9% active; further: potency means the concentration at half of the fitted maximal effect; on the % scale 0 is the no-effect control and ±100 the full control effect
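Luminescence readout: decreased luciferase signal marks inhibited growth of reporter-expressing P. falciparum in infected red cells (2% hematocrit, 0.05% parasitemia final), exposed to compound two generations (96 h, 37 C, 5% CO2).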
Pf growth 48h: inhibits P. falciparum growth in the first generation, 48 h; Potency, µM (titrated, usually from 28.7 µM), for the others: top-dose activity change, negative = inhibition, actives largely listed as inhibitors; P. falciparum luciferase growth in erythrocytes, 48 h; 310,000 tested, 5.9% active; AID 504832; further: potency means the concentration at half of the fitted maximal effect; on the % scale 0 is the no-effect control and ±100 the full control effect
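Luminescence readout; reporter = integrated firefly luciferase in P. falciparum. RBC culture at 2% hematocrit, 0.1% parasitemia final, 37 C/5% CO2; decreased signal taken as growth inhibition.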
AMA1-RON2 inh: disrupts binding of P. falciparum AMA1 to RON2 | Potency, µM (highest dose often 58.2 µM), for the others: at the highest dose activity change, negative = inhibition, usual class: inhibitors | AlphaScreen AMA1-biotinylated RON2 peptide binding | 360,000 tested, 0.2% active;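 further: potency means the concentration at half of the fitted maximal effect; 0% = vehicle wells and -100% = peptide control; nearly all actives have a fitted effect of over 45% in size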
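AMA1 (3D7) with his tag at 25 nM final met compounds first, then biotinylated RON2 peptide at 25 nM; detection used donor plus acceptor beads, 10 µg/mL apiece, read by AlphaScreen after 30 min at room temperature.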
CHX counter: counter-screen hit for Shiga toxin inhibitors, cycloheximide; cell reporter, cycloheximide protein synthesis inhibition counterscreen; max response, %; 300,000 tested, 12% active; AID 2314; in the data active means max response mostly above about 13%, no sharp cut-off; inactive means mostly below about 14%; further: read at 38.3 µM for the half of the compounds with a filed dose; 0% is about no effect
SARS PLP yeast: blocks SARS-CoV papain-like protease in a yeast assay; S. cerevisiae expressing SARS-CoV PLpro, growth rescue; Potency, µM (series often up to 32.9 µM), for inactives: at the highest dose activity, positive = growth rescue, usual class: activators; 330,000 tested, 0.19% active; AID 485353; calls by dose curve; further: potency means the concentration at half of the fitted maximal effect; 0% is about no effect; nearly all actives have a fitted effect of over 55% in size
Shiga inhibitor: blocks Shiga toxin action in Vero cells; Vero cells, Shiga toxin protein synthesis inhibition reporter; inhibition, % at 38.7 µM; 290,000 tested, 9.2% active; AID 2315; in the data active means inhibition mostly above about 28%, no sharp cut-off; inactive means mostly below about 43%; further: 0% is about no effect
Numbers without * were called inactive; i = inactive; u = inconclusive; x = no result given; [ ] = another dose, or the depositor's remark. Unless noted, the call rests on the fitted dose curve; in most records, active means well fitted curve in the direction sought with a large enough effect; inconclusive means small, poorly fitted or top-dose-only effect, or another doubt; inactive means no such curve, though single readings can be large; an effect the other way counts as inactive or inconclusive.

SMILES	Pf growth 96h	Pf growth 48h	AMA1-RON2 inh	CHX counter	SARS PLP yeast	Shiga inhibitor
O=C(NC(=S)NNC(=O)c1cnccn1)c1ccc(Cl)cc1	u	4.15µM*	22.6%	9.4	2.2%	16.3
COc1ccc(Cl)cc1S(=O)(=O)NCc1ccncc1	4.7%	-4.3%	-1.3%	4.0	-1.0%	-11.6
CC(=O)c1ccc(N2CCN(c3ccc(S(=O)(=O)NCCN(C)C)cc3[N+](=O)[O-])CC2)cc1	u	u	-5.5%	-3.5	-2.2%	-2.6
C=CCCC(=O)Nc1nc(C)c(-c2csc(Nc3cccc(OC)c3)n2)s1	11.7µM*	2.62µM*	24.7%	-2.4	-1.1%	19.8
NS(=O)(=O)c1ccc(N/N=C/c2ccccc2Br)cc1	53.7%	18.6%	-18.2%	13.9	-1.3%	29.1
[O-][n+]1c2ccccc2c2n1CCN1CCOC21c1ccc(Cl)cc1 (centres undefined)	u	u	-6.1%	x	3.7%	x
Fc1ccc(Cn2nnnc2C(c2cccs2)N2CCN(C3CCCCC3)CC2)cc1 (centres undefined)	u	u	-5.9%	13.9*	0.0%	54.7*
CC(C)Oc1ccc(CCN=C(N)N=C(N)N)cc1Cl	u	8.5%	55.1%	28.6*	-0.5%	50.6*
O=C(CN=C1NC(=O)C(c2ccccc2)(c2ccccc2)N1)NCc1ccc(F)cc1	16.6%	6.2%	-26.6%	13.2	3.3%	17.6
C=CCn1c(=O)[nH]c2cc(C(=O)N3CC=C(c4ccccc4)CC3)ccc2c1=O	-13.9%	0.4%	0.5%	-8.3	0.2%	-1.4
Cc1ccc(N2CS(=O)(=O)/C(=C/N(C)C)C2=O)cc1	219.3%	2.62µM*	-6.2%	37.8*	1.5%	77.3*
COC(=O)C1=C(CS(=O)(=O)c2ccc(OC)c(OC)c2)NC(=O)NC1c1ccc(O)c(OC)c1 (centres undefined)	32.2%	31.5%	1.0%	-1.7	u	-2.0
C[C@@H](O)C(N)C(=O)O (some centres undefined)	x	x	x	-5.8	x	-4.1
CCCCCOC(=O)c1cc(=O)[nH]c2ccccc12	-17.4%	-4.8%	-0.2%	-0.4	0.8%	0.9
O=[N+]([O-])c1ccc(O)c(N=Cc2sc3ccccc3c2O)c1	u	u	u	60.0*	u	60.7*
Cc1cc(C(=O)NCCCN2CCOCC2)n(-c2ccccc2)n1	-25.0%	15.9%	13.9%	0.9	0.4%	14.6
CN1CCN(Cc2nc3ccccc3c(=O)n2Cc2nc(-c3ccccc3F)cs2)CC1	u	u	-0.2%	12.0	-4.4%	4.4
CC1CCCCC1NC(=O)CSc1nnc(COc2ccc(Cl)cc2)o1 (centres undefined)	14.8%	10.3%	38.4%	-3.5	3.8%	2.9
CCOc1ccc(S(=O)(=O)NCc2ccc(F)cc2)c2cccnc12	6.57µM*	-0.3%	12.7%	11.1	-1.9%	5.4
CC(=O)NNC(=O)c1[nH]c2ccc(Br)cc2c1-c1ccccc1	-1.0%	6.7%	97.0%	-1.1	0.2%	-9.8
O=C(/C=C/c1ccnc2ccccc12)c1cccs1	u	62.9%	-9.9%	37.6*	-4.2%	72.9*
COc1ccc([N+](=O)[O-])cc1N(CC(O)CN1C(=O)NC(C)(C)C1=O)S(=O)(=O)c1ccccc1 (centres undefined)	14.7µM*	22.5%	-0.1%	-6.4	-3.4%	-15.2
O=C(COC(=O)c1ccc[n+]([O-])c1)Nc1ccc(Cl)cc1[N+](=O)[O-]	-15.1%	u	-11.2%	x	0.1%	x
COc1cccc(NC(=O)CCC2CCN(C(=O)c3scnc3C)CC2)c1	49.5%	6.3%	-0.1%	-4.5	-0.4%	-15.1
COc1ccc(CCNC(=O)C2CCC(C(C)(C)C)CC2)cc1OC (centres undefined)	u	u	12.2%	-1.2	-2.9%	-27.0
SMILES	Pf growth 96h	Pf growth 48h	AMA1-RON2 inh	CHX counter	SARS PLP yeast	Shiga inhibitor
Cc1cccc(-c2sc(Nc3ccccc3)n[n+]2-c2ccccc2)c1	-22.5%	u	5.4%	x	2.7%	x
COc1ccccc1C(=O)NNC(=S)NC(=O)c1cc(OC)c(OC)c(OC)c1	13.1µM*	-11.9%	110.7%	-2.5	-0.4%	-11.1
Cc1cc(C(=O)O)c(C)n1-c1ccccc1	-7.8%	x	-8.6%	-4.7	-0.2%	-10.8
Cc1ccc(CNC(=O)c2ccc([N+](=O)[O-])o2)cc1	8.28µM*	u	0.0%	-1.9	-35.9%	14.8
Cc1cc(NC(=O)CN2CCOCC2)n(-c2nc3ccccc3s2)n1	12.6%	7.2%	6.7%	-1.1	x	42.9
C=C(C)Cn1c(N2CCC(Cc3ccccc3)CC2)nc2c1c(=O)[nH]c(=O)n2C	u	13.1µM*	-9.7%	-4.3	-11.0%	-3.1
CCN(CC)CC1CCN(c2ncc3ncnc(Nc4ccc(F)c(Cl)c4)c3n2)CC1	x	x	x	-16.8	x	-15.5
COC(=O)[C@@]1(Cc2ccc(F)cc2)[C@H]2c3cc(C(=O)N4CCCC4)n(CCO)c3C[C@H]2CN1C(=O)c1ccccc1	6.57µM*	3.7µM*	-3.6%	-5.1	12.2%	-15.0
Cc1ccc(-n2[nH]c(C)c(C=NCc3ccncc3)c2=O)cc1	10.7%	0.0%	26.2%	38.8*	-1.1%	52.9*
CC(=O)OCC(=O)[C@@]12OC3(CCCC3)O[C@@H]1C[C@H]1[C@@H]3CCC4=CC(=O)C=C[C@]4(C)[C@@]3(F)[C@@H](O)C[C@@]12C	10.4µM*	11.7µM*	-0.6%	-2.5	-23.7%	-10.4
CCOC(=O)Cc1csc(NC(=O)Cn2c(=O)oc3ccccc32)n1	22.8%	2.9%	0.0%	0.0	1.6%	16.7
CC(=O)N1CCN(c2ccc(NC(=O)c3ccc4c(c3)OCCO4)cc2Cl)CC1	18.1%	20.1%	-1.3%	27.8*	-1.2%	51.8
O=C(N/N=C/c1c(O)n(-c2ccccc2)c(=S)[nH]c1=O)c1ccccc1	35.6%	23.6%	11.4%	39.8*	0.2%	59.5*
CC(=O)Nc1ccccc1C(=O)C(=O)Nc1ccc(C)c(C)c1	-7.3%	194.5%	-5.5%	40.1*	16.8%	39.9*
Cc1csc(NC(=O)CSc2nc3ccccc3s2)n1	0.0%	0.2%	-4.3%	-1.0	2.2%	24.1
CCOc1ccccc1C(=O)Nc1nccs1	6.57µM*	10.0%	0.1%	-2.2	1.7%	31.2
Cn1cc(/C=C2\SC(=O)N(c3ccccc3)C2=O)c2ccccc21	54.6%	64.9%	-1.4%	19.1*	-0.1%	-3.2
Cc1nc(N)sc1-c1csc(Nc2cccc(C(=O)O)c2)n1	155.6%	14.0%	41.6%	-0.8	3.0%	-9.0
CCOC(=O)C1CCN(C(=O)CN(c2ccc(OC)cc2)S(=O)(=O)c2c(C)noc2C)CC1	43.5%	x	-2.0%	7.8	-4.8%	3.3
O=[N+]([O-])c1ccc(N/N=C/c2ccccc2)c(F)c1	273.3%	166.3%	-7.4%	74.4*	-8.5%	63.3*
O=C(COc1ccccc1F)N1N=C(c2cccs2)CC1c1ccco1 (centres undefined)	u	u	-27.4%	x	-2.8%	x
Cc1ccc(Nc2nnc(SC3CCOC3=O)s2)cc1 (centres undefined)	37.4%	-0.1%	3.5%	0.7	4.7%	13.2
O=C(CCc1nnc(CCc2c[nH]c3ccccc23)o1)NC1CCC1	-14.1%	6.3%	29.2%	52.7*	-0.4%	179.6*
Cc1ccc(S(=O)(=O)NC(C)(C)CN2CCC(Cc3ccccc3)CC2)cc1	-16.5%	u	-19.3%	6.1	-1.6%	7.4
Cc1nc(Nc2ccccc2)c2oc3ccc(Cl)cc3c2n1	u	u	4.3%	18.3*	-0.6%	43.1*

Source: PubChem BioAssay (National Center for Advancing Translational Sciences (NCATS))
